# Assay results as given in PubChem BioAssay AID686978 (National Center for Advancing Translational Sciences (NCATS), 2013).
# Several values for one entry are separate records, joined by “and”; a condition that tells them apart may be missing. Identical values can stand only once. In all, about 420,000 compounds went through this assay and about 64,000 (15%) were called active. Inconclusive results (about 27%) are left out. The call rests on the fitted dose curve; in most records, active means well fitted inhibition curve with a large enough effect; inconclusive means small, poorly fitted or top-dose-only effect; inactive means flat fitted curve, though single readings scatter. The list is a sample of the results. A call without a number means that no potency is given here.
# Test: qHTS for Inhibitors of human tyrosyl-DNA phosphodiesterase 1 (TDP1): qHTS in cells in absence of CPT; further: nearly all actives have a fitted effect of over 55% in size
# Conditions: DT40 Tdp1-/- hTDP1 cells, no CPT, ATP luminescence, 48 h; activity change, negative = growth inhibition: at 46.2 µM (top of the series)
# In short: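 Cells were dispensed at 400 per well, compounds added by pin tool, plates incubated ≥48 hr at 37 °C, then CellTiter-Glo added for 30 min at room temperature before luminescence reading. Line: DT40 Tdp1-/- complemented with hTDP1; camptothecin omitted.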
# Potency means the concentration at half of the fitted maximal effect.
row,Structure (SMILES),Potency
1,Cc1ccc(C)c(Nc2nnc(-c3ccc(C)c(S(=O)(=O)N4CCCCC4)c3)c3ccccc23)c1,9.2 µM (active)
2,Cc1cc2ccccc2n1CCNC(=O)c1ccc(F)cc1,18.4 µM (active)
3,CSc1ncnc2c1ncn2CCCNCC(C)c1ccccc1 (stereo not given),inactive
4,Cc1ccc(C(=O)NC2CCN(C(=O)Nc3ccccc3Cl)CC2)cc1,inactive
5,O=C(NCc1cccnc1)c1ccc2nc([C@@H]3O[C@H](CO)[C@H](O)[C@H](O)[C@H]3O)[nH]c2c1,inactive
6,O=C(c1cc2ccccc2o1)N1CCN(Cc2ccccc2)CC1,inactive
7,COc1ccc(C(=NN)c2ccc(OC)cc2)cc1,inactive
8,Cn1cnc([N+](=O)[O-])c1Sc1ccccc1,23.1 µM (active)
9,O=S(=O)(NCc1ccc2c(c1)OCO2)c1cccc2nsnc12,inactive
10,CCCCOC(=O)Nc1nnc(CC(=O)NCc2ccccc2)s1,inactive
11,Cc1cc2cc(CNC(=O)c3ccc(S(=O)(=O)N4CCOCC4)cc3)ccc2[nH]1,inactive
12,Cn1cnc(C(F)(F)F)c1-c1ccc([N+](=O)[O-])cc1,inactive
13,CCCS(=O)(=O)N1CCCC(C(=O)N2CCN(c3ccccc3)CC2)C1 (stereo not given),inactive
14,CC(=O)c1cccc(NC(=O)c2nc(-c3ccccc3)n(-c3cccc(C)c3)n2)c1,10.3 µM (active)
15,COc1ccc(-c2nc(CCNC(=O)c3ccc(Br)o3)cs2)cc1,20.6 µM (active) and 18.4 µM (active)
16,CCc1ccc(N2CC(C(=O)Nc3ccc(S(=O)(=O)Nc4nccs4)cc3)CC2=O)cc1 (stereo not given),inactive
17,Cc1onc(-c2ccc(Cl)cc2)c1-c1ccnn1S(=O)(=O)c1ccc(Cl)cc1,16.4 µM (active)
18,COc1ccccc1N(CC(=O)Nc1c(C)n(C)n(-c2ccccc2)c1=O)S(=O)(=O)c1ccccc1,inactive
19,CC(=O)NS(=O)(=O)c1ccc(N/C(N)=N/c2nc(C)cc(C)n2)cc1,inactive
20,Cc1nc(NC(CC(C)C)C(=O)O)c2nc(C)oc2n1 (stereo not given),inactive
21,CC1CCC2(CC1)NC(=O)N(CC(=O)c1ccc3c(c1)OCO3)C2=O (stereo not given),inactive
22,CCc1cccc(OC2OC(CO)C(O)C(O)C2NC(C)=O)c1 (stereo not given),inactive

row,Structure (SMILES),Potency
1,CC(=O)NC(c1cccc(F)c1)c1nc(-c2cccc(F)c2)cs1 (stereo not given),inactive
2,COc1cnc(-c2ccccn2)nc1Oc1ccc(C(C)(C)C)cc1,4.61 µM (active)
3,CCc1ccccc1NC(=O)CN(C)C(=O)c1cc(C2CC2)nn1-c1ccccc1,inactive
4,Cc1ccc(NC(=O)CSCC(=O)Nc2sccc2C#N)cc1,inactive
5,C#CCOCCOCCOCCNc1nc(N2CCN(C(=O)[C@H](CCCCN)n3cc(CCC(=O)O)nn3)CC2)nc(N2CCN(C(=O)[C@H](CCCCN)n3cc(CC(C)O)nn3)CC2)n1 (stereo not given in full),inactive
6,Cc1cc(=O)oc2cc(NC(=O)C(C)Oc3ccccc3)ccc12 (stereo not given),inactive
7,Cc1cc(S(=O)(=O)NCc2ccccn2)c(Cl)cc1Cl,inactive
8,CCOC(=O)c1c(-c2cccc(C)c2)csc1NC(=O)c1c(-c2ccccc2)noc1C,23.1 µM (active)
9,c1ccc(CNCc2ccc(CNCc3ccccc3)cc2)cc1,10.3 µM (active)
10,CC1CCCCC1NC(=O)Cn1cnc2c1c(=O)n(C)c(=O)n2C (stereo not given),inactive
11,Cc1noc(C)c1CSc1nnc2ccc3ccccc3n12,inactive
12,S=c1[nH]nc(-c2cc(-c3ccsc3)n[nH]2)n1-c1ccccc1,inactive
13,CC[C@]12c3[nH]c4ccc(OC)cc4c3CCN1C(=O)C(CC(=O)NCc1ccco1)C[C@@H]2C(=O)N1CCN(C(=O)C2CC2)CC1 (stereo not given in full),inactive
14,CCOC(=O)CSc1nc2ccc(C)cc2[nH]1,inactive
15,FC(F)(F)c1ccc2nnc(-c3c(Cl)cccc3Cl)n2c1,inactive
16,CC(C)Cc1nc(Cl)c(C#N)c2c1CCC2,inactive
17,CCc1nc2nc(C)c(NS(=O)(=O)c3ccc4c(c3)CCCC4)c(=O)n2[nH]1,inactive
18,COc1ccc2oc(C)c(NC(C)=O)c2c1,inactive
19,C=CCn1c(N)cc(=O)nc1SCC(=O)Nc1cccc2ccccc12,inactive
20,O=C(Cc1ccccc1)Nc1ccc(NC(=O)c2cccnc2)cc1,inactive
21,CCOC(=O)C1CCN(C(=O)/C=C/c2cc(OC)c(OC)c(OC)c2)CC1,inactive
22,CCN(C(=O)CSc1nnc(-c2ccc(OC(F)F)cc2)n1N)C1CCS(=O)(=O)C1 (stereo not given),inactive

row,Structure (SMILES),Potency
1,O=C(COc1ccc(S(=O)(=O)NCCc2ccccc2)cc1)N1CCCC1,inactive
2,CCn1cc(/C=C(\NC(=O)c2ccc(C)cc2)C(=O)NCCN2CCOCC2)c2ccccc21,inactive
3,COc1ccc(C2/C(=C(/O)c3ccc4c(c3)CC(C)O4)C(=O)C(=O)N2Cc2ccncc2)cc1 (stereo not given),inactive
4,O=C(COC(=O)c1ccc(O)cc1)Nc1nccs1,inactive
5,COc1cc(SC)ccc1C(=O)NNC(=O)C1COc2ccccc2O1 (stereo not given),inactive
6,Cc1cc(C)cc(Oc2nc3c(C)cccn3c(=O)c2/C=C(\C#N)C(=O)NC2CCS(=O)(=O)C2)c1 (stereo not given),13 µM (active)
7,O=C(CC(=O)N/N=C\c1ccc(F)cc1)NCCc1ccccc1,inactive
8,CC1=C(C(N)=O)C(c2ccc(Br)cc2)n2ncnc2N1 (stereo not given),inactive
9,C[C@H](CO)N1C[C@H](C)[C@H](CN(C)CC2CC2)Oc2ccc(NC(=O)CCN3CCOCC3)cc2C1=O,inactive
10,Cc1cc(Br)ccc1SCC(=O)OCC(=O)NCc1ccc2c(c1)OCO2,inactive
11,CN(Cc1ccccc1)Cc1ccccc1F,inactive
12,Cc1ccc(NC(=O)COC(=O)CNC(=O)c2ccc(Cl)cc2Cl)cc1S(=O)(=O)N1CCOCC1,inactive
13,O=C(NCCCN1CCCC1=O)C(=O)NCC1OCCN1S(=O)(=O)c1ccc(Br)cc1 (stereo not given),0.411 µM (active)
14,Cc1cc(C(=O)N/N=C/c2ccc(N3CCOCC3)cc2)c(C)o1,inactive
15,CCNC(=O)C1(C)CCCN1C(=O)c1ccc(N(C)C)cc1 (stereo not given),inactive
16,CCOc1ccc(-n2c(SCC(=O)NC3CCS(=O)(=O)C3)nnc2-c2cccnc2)cc1 (stereo not given),inactive
17,CCN(CC)CCNC(=O)c1ccc(NS(=O)(=O)c2ccc3c(c2)OCCO3)cc1,inactive
18,COc1ccc(/C=N/S(=O)(=O)c2ccccc2)cc1OC,inactive
19,Cc1ccc(C)c(NC(=O)CN(C)C(=O)c2ccc3ncsc3c2)c1,inactive
20,COc1cccc(N2CC(C(=O)Nc3c(C)cccc3C)CC2=O)c1 (stereo not given),inactive
21,O=C(NCCCn1ccnc1)c1cc2c(s1)CCCC2,inactive
